Source: ChEMBL document CHEMBL3988442, “University of Dundee, Small-Polar-MMV Screening Library” (2021)
The whole screen tested about 48,000 compounds, of which about 13,000 (27%) showed an effect of 50% or more. The list shows a part of the results.

test system: Wolbachia pipientis; assay: Anti-Wolbachia Cell-Based Screen; format: functional; set-up: scale not given: in the data most compounds retested in dose-response had high values; settings: 5 µM

SMILES | Percent Effect [%]
CCc1nc(CCNC(=O)Nc2ccc(C(=O)NC)cc2C)cs1 | 3.747
Cc1ccc(C(F)(F)F)cc1NCC(=O)Nc1c(C)nn(C)c1C | 5.729
CN1CC(c2cc(O)nc(NCc3ccc(Cl)cc3)n2)CC1=O (configuration not stated) | 70.24
CCN(Cc1nc(COC)no1)Cc1cccnc1NC(=O)C(C)(C)C | -4.491
CC(C)Cn1cncc1CNC1CCSCC1 | 2.151
CC(=O)N1CC[C@@H]2O[C@@H](COCc3csc(C)n3)CC[C@@H]21 | -30.94
Cc1cc(C(=O)NCCC(C)C)ccc1NS(C)(=O)=O | 2.329
Cc1nnc(CSc2ccccn2)o1 | -5.067
O=C(CNC(=O)c1c(F)cccc1Cl)Nc1ccc(F)cn1 | -31.04
N#Cc1ccnc(N2CCN(CC(O)c3ccc(F)cc3)CC2)c1 (configuration not stated) | -11.77
Cc1cc2c(=O)n3c(nc2s1)CCN(Cc1cncn1C)CC3.Cl | 111.2
CN(CCNC(=O)Nc1cnn(C)c1)Cc1ccc(F)cc1 | 113
CCn1c(C2CCN(Cc3cc(C)n(NC(C)=O)c3C)CC2)n[nH]c1=O | 1.026
CCc1nccn1C1CCCN(C(=O)c2ccc(C(N)=O)cn2)C1 (configuration not stated) | 6.395
c1nc2c(c(C3CC3)n1)CCN(Cc1ccoc1)CC2 | -6.028
COCCNC(=O)c1cc(F)ccc1NS(C)(=O)=O | -6.492
Cc1noc(C2CCN(C(=O)c3cc(Br)ccc3F)CC2)n1 | 2.952
N#Cc1cn(C2CC2)c(=O)n(CC(O)c2ccccc2F)c1=O (configuration not stated) | -13.9
Cc1ccccc1OCC(O)CN1CCC(Cn2cccn2)CC1 (configuration not stated) | 111.1
Cc1ccc(CNCCN2CCOCC2)o1 | 131.7
Cc1nnc([C@@H]2CC[C@@H]3[C@@H](CCN3S(C)(=O)=O)O2)o1 | 4.456
Cc1cnc(C)c(N2CCCC(C/C=C/c3ccccc3)(C(=O)O)C2)n1 (configuration not stated) | -10.18

SMILES | Percent Effect [%]
N#Cc1cccc(CN2CC[C@@H]3CN(c4ncccn4)CCO[C@@H]3C2)c1.O=C(O)C(F)(F)F | 115.7
CSc1ccsc1C(=O)NS(=O)(=O)c1cnn(C)c1 | -33.43
Cc1ncc(C)c(N2Cc3cnn(Cc4ccc(F)cc4)c3C2)n1 | 15.3
CC(=O)NCc1ccc(S(=O)(=O)NC(=O)c2ccc3c(c2)COC3)cc1 | -5.848
Cc1cc(N2CCN(C(=O)CCc3scnc3C)CC2)cc(C)n1 | 13.55
CCC1CN(CC(=O)NC2(C#N)CCCC2)CCN1CCOC (configuration not stated) | 2.566
NC(=O)C1CN(C(=O)Nc2ccccc2SC2CCCC2)CCO1 (configuration not stated) | 100
CCc1ncnc2c1CCN(Cc1nccs1)CC2.O=C(O)C(F)(F)F | 16.77
CC1(C)Cc2c(cnn2-c2ccccc2)C(NC2CCSCC2)C1 (configuration not stated) | 2.86
CCCc1c(C(=O)N2CCN(Cc3ccccn3)CC2)cnn1C | 12.63
O=C(Nc1cccnc1-n1cncn1)N(C1CCCC1)C1CC1 | -11.98
CCOC(=O)CCNC(=O)N1CCN(c2nc3ccccc3n2C)CC1 | -6.682
N#Cc1ncn(CCC(=O)Nc2ccc(Cl)cc2F)n1 | 11.11
O=C(O)C(F)(F)F.O=C(c1ccccc1)N1CCCn2c(CN3CCCCC3)nnc2C1 | -7.245
Cc1ccc2c(n1)N(CCN(C)C)CCN(C(=O)c1cccs1)C2.O=C(O)C(F)(F)F.O=C(O)C(F)(F)F | -13.61
CCCc1noc(CNc2ccc(C(=O)N3CCCC3)cc2C)n1 | 101
CCN(CC)C(=O)[C@@H]1C[C@@H](N)CN1c1nc(N(C)C)nc(C)c1C | 7.659
CN(Cc1ccc(F)cc1F)CC(C)(CO)CO | -8.016
Cc1cc(NC(=O)CN2CCn3c(C)nnc3C2)no1 | 3.854
CCN1CCN(CC(O)c2ccc(OC(F)(F)F)cc2)CC1 (configuration not stated) | 1.039
O=S(=O)(N1CCOCC1)N1CCCC(c2ccccn2)C1 (configuration not stated) | 113
O=C(c1cccc(CNCC2CNc3ccnn3C2)c1)N1CCCC1 (configuration not stated) | 2.865

SMILES | Percent Effect [%]
Cc1nc(CN2C(=O)COC3(CCN(C(N)=O)CC3)C2C)cs1 (configuration not stated) | 117.7
Cc1oc(-c2ccoc2)nc1CN1CCCCC1CCc1ccccc1 (configuration not stated) | -13.12
COc1cc(CN2C[C@@H]3CNC(=O)[C@H](C)[C@@H]3C2)cc(OC)c1 | 103.5
CCc1nc(CN(C)C(=O)C2CCC(=O)N(CC3CCCCC3)C2)no1 (configuration not stated) | -15.94
COc1cccc(CCn2ccnc2-c2cn(C3CCNCC3)nn2)c1 | 111.7
Cc1cccc(N2CCN(C(=O)C3CC4(CCNCC4)CN3)CC2)n1 (configuration not stated) | -9.883
CN1CCN(C(=O)c2n[nH]c3c2CN(Cc2nccs2)CC3)CC1 | -8.434
O=C(CN1C(=O)CCC1=O)N1CCC(CSCc2ccco2)CC1 | -7.09
CN(Cc1cccc2ncccc12)C(=O)CCn1ccc(=O)[nH]c1=O | 10.3
O=C(CN1CCc2cncnc2C1)NCCOc1ccccc1 | -0.7298
O=C(c1cccnc1N1CCOC(c2ccc(Cl)cc2)C1)N1CCCC1 (configuration not stated) | 19.68
CCOc1ccc(Cl)c(C(=O)NC(Cc2ccccc2)C(N)=O)n1 (configuration not stated) | -4.15
Cn1cc(C(=O)N2CCCC(c3cc(O)n(C)n3)C2)cn1 (configuration not stated) | 108
CCN(CC)CC(=O)N(C)C(c1cccc(F)c1)c1ccccn1 (configuration not stated) | 97.45
CC(C)CN1CC(C(=O)NCCc2ccc(OC(F)F)cc2)CC1=O (configuration not stated) | -18.94
COc1ccc(NC(=O)NCC(C)N2CCc3ccccc32)cc1 (configuration not stated) | 6.782
Cc1ccc(S(=O)(=O)N2CCC(Oc3ccccn3)CC2)c(C)c1 | 1.938
Cc1ccc(CN2CCC3(CC2)C(c2ccccc2)CC(=O)N3C)o1.O=C(O)C(F)(F)F (configuration not stated) | 104.4
O=C(c1ccc2c(c1)COC2)N1CCCC(n2cncn2)C1 (configuration not stated) | 130
O=C1CNCC(C(=O)N2CC(Oc3ccccc3Cl)C2)N1 (configuration not stated) | -5.2
CCC(=O)NC1CCCN(c2cncc(OCc3ccccc3)n2)C1 (configuration not stated) | 109.7
Cc1ncc(CNC(=O)c2oc3ccccc3c2CN(C)C)s1 | -2.973

SMILES | Percent Effect [%]
COc1ccnc(CN2CCC=C(C(C)NC(C)=O)C2)c1OC (configuration not stated) | -37.4
Cc1cnn(CC2CCN(CC(O)c3ccccc3Cl)CC2)c1 (configuration not stated) | -9.107
CCc1nc(NC2CCCN(C(=O)C3CC3)C2)c2cnn(C)c2n1 (configuration not stated) | 100.4
CCc1ncc2c(n1)CN(Cc1nc(C)c(C)o1)CC2 | -17.94
C[C@@H]1CN(C(=O)c2cn(CCN3CCCCC3)nn2)C[C@H](C)O1 | -14.27
O=C(O)C1(Oc2ccc(Cl)cc2)CCN(C2CCOCC2)CC1 | 109.8
Cn1ccnc1C(=O)NC[C@@H]1OC[C@H]2CN(CC3CC3)CC[C@H]21.O=C(O)C(F)(F)F | -43.28
CCCNC(=O)COc1cccc(-c2nc(C(C)C)no2)c1 | 120.4
CSc1ccc(NCc2csc(C)n2)cc1F | 74.08
N#Cc1ccc(N2CCCN(CC(=O)N3CCNC(=O)C3)CC2)cc1 | -15.62
Cc1nc(C(C)(C)NC(=O)Nc2cccc(C#N)c2)no1 | -15.63
Cn1cnnc1CC1CCN(Cc2nn(C)c3cccc(Cl)c23)CC1 | -2.14
Cc1[nH]ncc1C(=O)NCC1CCC2(CC1)OCCO2 | -7.861
O=C(O)C(c1ccc(O)cc1)N1CCC(N2CCSCC2)CC1 (configuration not stated) | 107.3
CCn1cnnc1C1CCN(C(=O)c2ccc(OC(C)C)nc2)CC1 | 106.8
CCCc1ccc(OCCNCc2ccco2)c(OC)c1.Cl | -10.12
CC(C)[C@@H]1CN(C(=O)C2(c3ccccc3)CC2)C[C@H]1C(=O)O | 6.034
CCn1nccc1CNC(=O)C1CC1 | 8.516
CC(=O)c1cccc(NC(=O)CN2CCCCC2C2OCCO2)c1 (configuration not stated) | 12.92
CC(NC1CCN(CCS(C)(=O)=O)CC1)c1ccc(Cl)cc1 (configuration not stated) | -9.034
CN(C)c1ccc(CC2CCN(c3cnccn3)CC2)nn1 | 90.64
CCCc1noc(C(C)N2CCN(CCn3ccccc3=O)CC2)n1 (configuration not stated) | -12.82

SMILES | Percent Effect [%]
COc1ccccc1CC(=O)N1CC[C@H](O)[C@]2(CCCO2)C1 | 123.7
CCCOc1ccc(CNC2CCCc3c2cnn3CC)cc1OC (configuration not stated) | 1.181
N#Cc1ncn(CCC(=O)Nc2ccccc2F)n1 | 141.3
CN(C)C(=O)CN1CCCN(CC2CCOc3ccccc3C2)CC1 (configuration not stated) | -6.111
O=S(=O)(CC1CC1)c1ncc(CN2CCSCC2)n1CC1CCCO1 (configuration not stated) | -0.6342
CC(C)N(Cc1ccc(C#N)cc1)C(=O)NCCNc1ncccn1 | -6.799
CN(Cc1ccco1)C(=O)c1ccc(=O)n(C)c1 | 12.27
CC(C)n1cnnc1CN(C)Cc1cnc(-c2ccco2)nc1 | -3.944
CCN(C(=O)Cc1ccc(NC(=O)NC2CC2)cc1)c1ccccc1 | -0.9902
Clc1ccc(OCCNC2(c3ccc(Br)cc3)CCOCC2)cc1 | 18.48
CCN1CCC(CNC(=O)C2(c3cccc(C)c3)CC2)C1 (configuration not stated) | -3.143
CC1(C)CN(CC(F)(F)F)CCN1CC(=O)NC1CC1 | -2.584
CC(C)c1cncnc1-c1cc(F)cc2c1OC(CN)C2 (configuration not stated) | -15.48
Cc1ncsc1C(=O)NCc1cc2n(n1)CCN(C(=O)N(C)C)C2 | -4.389
Cc1noc(C2CCC3(CCN(C(=O)c4ccnnc4)CC3)O2)n1 (configuration not stated) | 98.77
CN1CCC(N(C)C(=O)CSc2ccc(F)c(F)c2)C1=O (configuration not stated) | -7.197
CC(=O)N1CCS(=O)(=O)[C@@H]2CCN(CC(C)C)CC[C@@H]21.O=C(O)C(F)(F)F | -6.859
COC(=O)Cn1cccc(S(=O)(=O)N2CCC(C)CC2)c1=O | 3.954
O=C(NCc1nnc2n1CCCC2)c1ccc(C2CCCO2)s1 (configuration not stated) | 101.2
